According to PubChem BioAssay (EPA / NIEHS):
Records with an inconclusive call do not appear. Calls of active or inactive are those of the source. The calls were made as follows: active = hit-call score of the fitted dose curve at least 0.9, where 1 is the maximum; inconclusive = response in the unintended direction; inactive = score below 0.9.

Experiments:
[1] = biological target: Cellular tumor antigen p53 (Homo sapiens) (UniProt P04637); test: TOX21_p53_BLA_p2_ratio: Tox21 HCT-116 p53 Agonism Beta-lactamase Assay, Ratio, Phase 2 (AID 2283592)
Chain of Cellular tumor antigen p53 (Homo sapiens) (P04637 whole entry, looked up): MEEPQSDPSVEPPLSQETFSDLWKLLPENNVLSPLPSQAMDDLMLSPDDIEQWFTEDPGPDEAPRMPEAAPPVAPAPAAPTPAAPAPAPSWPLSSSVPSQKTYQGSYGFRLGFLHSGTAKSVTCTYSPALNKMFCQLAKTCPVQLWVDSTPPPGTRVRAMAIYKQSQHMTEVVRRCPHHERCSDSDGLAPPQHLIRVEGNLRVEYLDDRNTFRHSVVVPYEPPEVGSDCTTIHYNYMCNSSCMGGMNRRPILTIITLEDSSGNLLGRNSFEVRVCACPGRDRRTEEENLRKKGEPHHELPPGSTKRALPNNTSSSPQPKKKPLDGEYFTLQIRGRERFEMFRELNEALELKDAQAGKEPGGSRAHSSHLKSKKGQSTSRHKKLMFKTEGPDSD
Method in brief: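 First, HCT116 reporter cells settle for 5 h at 37C. Next, DMSO compound solutions are pinned in (217-fold dilution) and left 16 h. Finally, CCF4-AM substrate is loaded 2 h at room temperature and the 460/530 nm ratio read.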

[2] = TOX21_p53_BLA_p3_viability: Viability Assessment in the Tox21 HCT-116 p53 Agonism Beta-lactamase Assay, Phase 3 (AID 2283593);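 also: cells exposed to compound for 16 h before reading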
Method in brief: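 Cellular ATP was quantified by CellTiter-Glo luminescence, read after 30 min at room temperature. Beforehand, HCT116 cells (4000/well) received compound 5 h post-seeding, 217-fold diluted from DMSO, then incubated 16 h at 37C.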

[3] = biological target: Cellular tumor antigen p53 (Homo sapiens) (UniProt P04637); test: TOX21_p53_BLA_p3_ratio: Tox21 HCT-116 p53 Agonism Beta-lactamase Assay, Ratio, Phase 3 (AID 2283596)
Method in brief: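 Cells were seeded at 4000/well, rested 5 h at 37C, then dosed with DMSO compound solutions (217-fold dilution) for 16 h. CCF4-AM substrate was loaded for 2 h at room temperature, and the 460/530 nm emission ratio was fitted for gain of signal versus DMSO.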

[4] = TOX21_p53_BLA_p4_viability: Viability Assessment in the Tox21 HCT-116 p53 Agonism Beta-lactamase Assay, Phase 4 (AID 2283597);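 also: hits lower the luminescence signal meaning cytotoxicity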
Method in brief: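 4000 HCT116 cells per well; 5 h attachment; compounds from DMSO, 217-fold dilution; 16 h at 37C. Then CCF4-AM, 2 h RT, followed by CellTiter-Glo, 30 min RT, luminescence. Decrease = cytotoxicity.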

[5] = TOX21_p53_BLA_p5_viability: Viability Assessment in the Tox21 HCT-116 p53 Agonism Beta-lactamase Assay, Phase 5 (AID 2283600)
Method in brief: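 Decreased CellTiter-Glo luminescence denotes lost viability. Exposure: 16 h at 37C, 5% CO2, with compounds from DMSO stocks diluted 217-fold in wells of 4000 cells.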

[6] = biological target: Cellular tumor antigen p53 (Homo sapiens) (UniProt P04637); test: TOX21_p53_BLA_p4_ratio: Tox21 HCT-116 p53 Agonism Beta-lactamase Assay, Ratio, Phase 4 (AID 2283601)
Method in brief: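 Signal is the blue/green (460nm/530nm) ratio of cleaved versus uncleaved CCF4-AM substrate, read after 2 h substrate loading. Cells were HCT116 carrying the p53-responsive beta-lactamase reporter, dosed 16 h at 37C, 5% CO2; CellTiter-Glo measured in parallel.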

[7] = biological target: Cellular tumor antigen p53 (Homo sapiens) (UniProt P04637); test: TOX21_p53_BLA_p5_ratio: Tox21 HCT-116 p53 Agonism Beta-lactamase Assay, Ratio, Phase 5 (AID 2283599)
Method in brief: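 Beta-lactamase reporter ratio (blue 460 nm over green 530 nm, 405 nm excitation) after 2 h CCF4-AM loading, in HCT-116 cells exposed 16 h at 37 C to compounds pinned at 217-fold dilution. Increases relative to DMSO baseline scored.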

Measured: AC50

Clc1cc(Cl)cc(Cl)c1
not listed: [7]
inactive: all other assays above

O=S(O)(O)=S
not listed: [7]
inactive: all other assays above

CN1C(=O)CN2CCc3ccccc3C2c2cc(Cl)ccc21 (centres undefined)
active: [1] 35.6 µM | [3] 39.8 µM | [6] 33.8 µM
inactive: [2] | [4]

O=C(O)c1c2ccccc2cc2ccccc12
not listed: [7]
inactive: all other assays above

CCSC(=O)N(CC)CC
inactive: [1] | [2] | [3] | [7]

Nc1ccn(C2CO[C@H](CO)O2)c(=O)n1 (some centres undefined)
inactive: [2] | [4]
active: [1] 5.86e-05 µM | [3] 5.96e-05 µM | [6] 8.16e-05 µM

O=C(O)O
not listed: [7]
inactive: all other assays above

CO[C@@H]1[C@@H](OC)[C@H](C)[C@@](O)(CC(=O)O)O[C@H]1[C@H](C)[C@H]1O[C@@]2(CC[C@@](C)([C@H]3CC[C@@](C)([C@@H]4O[C@@H]([C@H]5O[C@](C)(O)[C@H](C)C[C@@H]5C)C[C@@H]4OC4C[C@H](OC)[C@@H](OC)[C@H](C)O4)O3)O2)C[C@H](O)[C@H]1C (some centres undefined)
active: [1] 8.98 µM
inactive: [2] | [3] | [4] | [6]

COc1ccccc1OC(=O)Oc1ccccc1OC
not listed: [5] | [7]
inactive: all other assays above

CCN(CC)CCNC(=O)COc1ccc(Cl)cc1
not listed: [5] | [7]
inactive: all other assays above

CC(=O)NC(Cc1ccccc1)C(=O)O (centres undefined)
not listed: [7]
inactive: all other assays above

CC(C)(O)CCCC1=CCC(C=O)CC1 (centres undefined)
not listed: [6] | [7]
inactive: all other assays above

O=C(NCCO[N+](=O)[O-])c1cccnc1
not listed: [7]
inactive: all other assays above

COc1ccc(C=CC(=O)OCCC(C)C)cc1
not listed: [6] | [7]
inactive: all other assays above

CCN(CC)C(=O)Nc1ccc(OCC(O)CNC(C)(C)C)c(C(C)=O)c1 (centres undefined)
not listed: [6] | [7]
inactive: all other assays above

C=COCC(C)C
inactive: [1] | [2] | [3] | [7]

C[N+]12CCC(CC1)C(OC(=O)C(O)(c1ccccc1)c1ccccc1)C2 (centres undefined)
not listed: [5] | [7]
inactive: all other assays above

O=S(O)CO
not listed: [5] | [7]
inactive: all other assays above

CC(=O)Oc1c(C)cc(OCC(O)CNC(C)C)c(C)c1C (centres undefined)
not listed: [5] | [7]
inactive: all other assays above

NCCCC[C@H](N[C@@H](CCc1ccccc1)C(=O)O)C(=O)N1CCC[C@H]1C(=O)O
not listed: [7]
inactive: all other assays above

CC(CCc1ccc(O)cc1)NCCc1ccc(O)c(O)c1 (centres undefined)
inactive: [1] | [2] | [3] | [4]
active: [6] 43.6 µM

CC[C@H](C)[C@H](N)C(=O)O
inactive: [1] | [2] | [3] | [7]

CO[C@@H]1[C@@H](OC(N)=O)[C@@H](O)[C@H](Oc2ccc3c(O)c(NC(=O)c4ccc(O)c(CC=C(C)C)c4)c(=O)oc3c2C)OC1(C)C
not listed: [6] | [7]
inactive: all other assays above

NCC(=O)O
not listed: [4] | [6]
inactive: all other assays above

O=C(O)Cc1ccc(CCNS(=O)(=O)c2ccc(Cl)cc2)cc1
not listed: [7]
inactive: all other assays above

CCOC(=O)c1ccccc1O
not listed: [4] | [6]
inactive: all other assays above

CN1[C@@H]2CC[C@H]1CC(OC(c1ccccc1)c1ccccc1)C2 (some centres undefined)
not listed: [7]
inactive: all other assays above

CC(=O)CC(=O)Nc1ccc2[nH]c(=O)[nH]c2c1
inactive: [1] | [2] | [3] | [7]

CCCCC(O)c1ccccc1 (centres undefined)
active: [2] 30.6 µM
not listed: [7]
inactive: all other assays above

O=P(O)(O)OP(=O)(O)O
not listed: [7]
inactive: all other assays above

CCCC(CC)CCCCCCCN (centres undefined)
active: [2] 81 µM | [3] 79.2 µM
not listed: [7]
inactive: all other assays above

CO[Si](CCCNCCC[Si](OC)(OC)OC)(OC)OC
not listed: [7]
inactive: all other assays above

CCN(C=O)CC
not listed: [6] | [7]
inactive: all other assays above

CCOc1cc(CC(=O)N[C@@H](CC(C)C)c2ccccc2N2CCCCC2)ccc1C(=O)O
not listed: [5] | [7]
inactive: all other assays above
